Laboratory results taken from the antibiotic and cytotoxicity screens of Wong et al. (2023).
About 1,500 (3.8%) of roughly 39,000 compounds were called active. The sample holds actives, similar compounds and a random draw of the others, so the mix is not that of the screen.

System: HSkMC (human skeletal muscle cells)
Experiment: cytotoxicity call (relative viability < 0.9)
Settings: 10 µM

Row | SMILES | cytotoxicity call
1 | O=C(O)C[C@@H](O)C(=O)O | inactive
2 | CCS(=O)(=O)N1C[C@]2(CN(C2)C(=O)Nc2c(noc2C)C)c2c(n(c3cc(ccc23)OC)C)[C@H]1CO | inactive
3 | C[C@H]1CN([C@@H](C)CO)C(=O)Cc2cc(NC(=O)Nc3ccc(F)cc3)ccc2O[C@H]1CN(C)Cc1ccc(-c2ccccc2)cc1 | active
4 | C[C@@H]1CN([C@H](C)CO)C(=O)CCCn2cc(nn2)CO[C@H]1CN(C)C(=O)Nc1ccc(C(F)(F)F)cc1 | inactive
5 | CO[C@@H]1CN(C)C(=O)c2cc(NC(=O)CC(F)(F)F)ccc2OC[C@H](C)N(S(=O)(=O)c2cn(C)cn2)C[C@H]1C | inactive
6 | C[C@H](CO)N1C[C@H](C)[C@H](CN(C)Cc2ccc(Cl)c(Cl)c2)Oc2ccc(NC(=O)Cc3cn(C)c4ccccc34)cc2C1=O | active
7 | C[C@@H]1CN([C@@H](C)CO)C(=O)c2cccc(NC(=O)Nc3ccc(C(F)(F)F)cc3)c2O[C@@H]1CN(C)Cc1ccc(C(F)(F)F)cc1 | active
8 | C[C@@H]1CCCCO[C@H](CN(C)C(=O)c2ccccc2)[C@H](C)CN([C@H](C)CO)C(=O)c2cc(NS(=O)(=O)c3ccc(Cl)cc3)ccc2O1 | inactive
9 | Cn1cnc(CCNC(=O)C[C@H]2CC[C@H]3[C@@H](COC[C@H](O)CN3C(=O)Nc3ccc(Cl)cc3)O2)c1 | inactive
10 | Cn1cc(N2C[C@]3(COCCN(C(=O)C4CC4)C3)OCC2=O)cn1 | inactive
11 | CC(C)NC(=O)Nc1cccc2c1O[C@H](CN(C)S(=O)(=O)c1ccccc1)[C@H](C)CN([C@H](C)CO)C2=O | inactive
12 | C[N+](C)(C)CCCCCC[N+](C)(C)C.[Br-].[Br-] | inactive
13 | C[C@H]1CCCCO[C@H](CN(C)Cc2ccc(C(F)(F)F)cc2)[C@@H](C)CN([C@@H](C)CO)C(=O)c2cc(NC(=O)Nc3ccc(F)cc3)ccc2O1 | inactive
14 | C[C@@H]1CN([C@H](C)CO)C(=O)Cc2cc(NC(=O)CCN3CCOCC3)ccc2O[C@H]1CN(C)S(=O)(=O)c1ccc(Cl)cc1 | inactive
15 | CO[C@@H]1CN(C)C(=O)c2ccc(NS(C)(=O)=O)cc2OC[C@H](C)N(C(=O)CN(C)C)C[C@@H]1C | inactive
16 | CC(=O)OC1CC2C(C)(C)C=CCC2(C)C2CCC3(C)C(c4ccoc4)OC(=O)C4OC43C12C (configuration not stated) | inactive
17 | C[C@@H]1CCCCO[C@H](CN(C)Cc2ccccc2)[C@H](C)CN([C@H](C)CO)C(=O)c2cc(NC(=O)Nc3ccc(C(F)(F)F)cc3)ccc2O1 | active
18 | C[C@H]1CN([C@@H](C)CO)C(=O)c2c(c3ccccc3n2C)-c2ccccc2CO[C@H]1CN(C)Cc1ccccc1C(F)(F)F | inactive
19 | C[C@H]1CN([C@@H](C)CO)C(=O)c2cccc(NC(=O)Nc3ccc(C(F)(F)F)cc3)c2O[C@H]1CN(C)C(=O)NC1CCCCC1 | inactive
20 | COc1ccc(S(=O)(=O)N[C@H]2C=C[C@@H](CC(=O)N3CCN(c4ccccc4)CC3)O[C@@H]2CO)cc1 | inactive

Row | SMILES | cytotoxicity call
21 | C=c1ccc(C)cc1=C1NN=C(NC(=O)c2ccc(S(=O)(=O)N(CCOC)CCOC)cc2)O1 | active
22 | C[C@@H]1CN([C@@H](C)CO)C(=O)c2cccc(NC(=O)Nc3ccc4c(c3)OCO4)c2O[C@@H]1CN(C)Cc1ccc(Oc2ccccc2)cc1 | inactive
23 | C[C@H](CO)N1C[C@H](C)[C@@H](CN(C)C(=O)Nc2cc(F)ccc2F)Oc2cc(/C=C/c3ccccc3)ccc2S1(=O)=O | inactive
24 | C[C@H](CO)N1C[C@H](C)[C@@H](CN(C)Cc2ccc(Cl)c(Cl)c2)Oc2ccc(NC(=O)Nc3ccc(C(F)(F)F)cc3)cc2C1=O | active
25 | C[C@@H]1CCCCO[C@@H](CN(C)C(=O)CCCN(C)C)[C@H](C)CN([C@H](C)CO)C(=O)c2cc(NC(=O)Nc3ccc(C(F)(F)F)cc3)ccc2O1 | inactive
26 | C[C@@H]1CN([C@@H](C)CO)C(=O)Cc2cc(NC(=O)Cn3cnnn3)ccc2O[C@@H]1CN(C)CC1CCCCC1 | inactive
27 | C[C@H](CO)N1C[C@H](C)[C@@H](CN(C)Cc2ccc(Oc3ccccc3)cc2)Oc2ccc(NS(=O)(=O)c3ccc(Cl)cc3)cc2C1=O | inactive
28 | C[C@@H]1CCCCO[C@@H](CN(C)S(=O)(=O)c2cccs2)[C@H](C)CN([C@@H](C)CO)C(=O)c2cc(NC(=O)Nc3ccc(F)cc3)ccc2O1 | inactive
29 | Cc1noc(C)c1NC(=O)N(C)C[C@H]1Oc2ccc(NC(=O)C3CC3)cc2CC(=O)N([C@@H](C)CO)C[C@H]1C | inactive
30 | Cc1ccc2cccc(OCCOc3ccccc3C(C)C)c2n1 | inactive
31 | C[C@H](CO)N1C[C@H](C)[C@H](CN(C)Cc2ccc(C(=O)O)cc2)Oc2ccc(NC(=O)Nc3ccc(C(F)(F)F)cc3)cc2C1=O | inactive
32 | COc1ccc(CN(C)C[C@@H]2OCCCC[C@@H](C)Oc3ccc(NC(=O)Nc4cccc5ccccc45)cc3C(=O)N([C@@H](C)CO)C[C@H]2C)cc1 | active
33 | COc1ccccc1CNC(=O)C[C@H]1CC[C@@H]2[C@H](COC[C@H](O)CN2C(=O)Nc2ccc(F)cc2)O1 | inactive
34 | COc1ccc2c3c([nH]c2c1)[C@@H](CO)N(C[C@]13CCN(CC1)C(=O)Nc1cccc(c1)F)C(=O)c1ccc(cc1)F | inactive
35 | C[C@@H]1CN([C@@H](C)CO)C(=O)Cc2cc(NS(=O)(=O)c3ccccc3)ccc2O[C@@H]1CN(C)Cc1ccc(Cl)c(Cl)c1 | active
36 | C[C@H](CO)N1C[C@H](C)[C@@H](CN(C)Cc2ccc(Cl)c(Cl)c2)Oc2ccc(NC(=O)Nc3ccccc3)cc2C1=O | inactive
37 | COCCOC(=O)N1C(=O)[C@@]2(c3cc(C#Cc4ccc(OC)cc4)ccc31)[C@H](c1ccc(OCCO)cc1)N1[C@H](c3ccccc3)[C@H](c3ccccc3)OC(=O)[C@H]1[C@@H]2C(=O)NC[C@H](O)c1ccccc1 | inactive
38 | Cc1noc(C)c1NC(=O)Nc1cccc2c1O[C@@H](CN(C)C(=O)Nc1ccc(C(F)(F)F)cc1)[C@H](C)CN([C@H](C)CO)C2=O | inactive
39 | C[C@H](O)c1nc(=O)c2ccccc2[nH]1 | inactive
40 | COc1ccc2c3c([nH]c2c1)[C@H](CO)N(C[C@]13CCN(CC1)S(=O)(=O)c1cn(cn1)C)C(=O)Nc1ccc(cc1)F | inactive

Row | SMILES | cytotoxicity call
41 | C[C@H]1CN([C@@H](C)CO)C(=O)c2cc(NS(=O)(=O)c3ccc(Cl)cc3)ccc2O[C@@H]1CN(C)Cc1ccc(C(F)(F)F)cc1 | active
42 | CN1C(=O)c2cc(NC(=O)C3CCOCC3)ccc2OC[C@H]2O[C@H](CC(=O)NCc3ccc4c(c3)OCO4)CC[C@H]21 | inactive
43 | CCCCCc1ccccn1 | inactive
44 | C[C@@H]1CN([C@@H](C)CO)C(=O)c2cc(NC(=O)Nc3cccc4ccccc34)ccc2O[C@@H](C)CCCCO[C@H]1CN(C)Cc1ccccc1 | inactive
45 | C[C@H]1CN([C@@H](C)CO)C(=O)c2cc(NC(=O)Nc3ccccc3)ccc2O[C@@H]1CN(C)Cc1ccc(Cl)c(Cl)c1 | inactive
46 | Cc1ccc(S(=O)(=O)N(C)C[C@@H]2Oc3ccc(NC(=O)CCCN(C)C)cc3CC(=O)N([C@@H](C)CO)C[C@H]2C)cc1 | inactive
47 | COc1ccc(S(=O)(=O)N(C)C[C@@H]2OCCCC[C@H](C)Oc3ccc(NS(=O)(=O)c4ccc(Cl)cc4)cc3C(=O)N([C@H](C)CO)C[C@H]2C)cc1 | inactive
48 | C[C@@H]1CN([C@H](C)CO)C(=O)c2cc(C#Cc3ccccn3)cnc2O[C@@H]1CN(C)C(=O)CCN1CCCCC1 | inactive
49 | Cc1cc(C(C)(C)C)c(O)c(C(C)(C)C)c1 | active
50 | Cc1cc(C(=O)Nc2cccc3c2O[C@H](CN(C)C(=O)Nc2ccc4c(c2)OCO4)[C@@H](C)CN([C@H](C)CO)C3=O)n(C)n1 | inactive
51 | C[C@@H]1CCCCO[C@@H](CN(C)Cc2ccc(Cl)c(Cl)c2)[C@@H](C)CN([C@@H](C)CO)C(=O)c2cc(NS(=O)(=O)c3ccccc3)ccc2O1 | active
52 | COC(=O)COc1nsnc1N1CCOCC1 | inactive
53 | COc1ccc(CCNC(=O)[C@@]2(Sc3ccc(C)cc3)CC(=O)N(C(C)C)[C@@H]2c2ccc(CO)cc2)cc1 | inactive
54 | CNC[C@H]1Oc2c(NS(=O)(=O)c3cn(C)cn3)cccc2C(=O)N([C@H](C)CO)C[C@@H]1C | inactive
55 | OC[C@H]1CC[C@@H]2O[C@H](CCc3ccc(C#CCc4ccccc4)cc3)[C@H](n3cc(-c4ccccc4)nn3)C[C@@H]2O1 | active
56 | CCc1nnc(SCC(=O)O)n1N | inactive
57 | C=CCN(C(=O)[C@H]1N(CCOCCO)C(=O)[C@H]2[C@H](C(=O)O)[C@@H]3C=C[C@@]21O3)c1ccc(OC)cc1 | inactive
58 | O=C(O)CCN1CCCCCC1=O | inactive
59 | C[C@@H]1CCCCO[C@H](CN(C)C(=O)c2ccccc2)[C@H](C)CN([C@@H](C)CO)C(=O)c2cc(NC(=O)Cc3ccccc3)ccc2O1 | inactive
